KCNQ2 pot: enhances the rat KCNQ2 potassium channel. O88943. CHO-K1 KCNQ2, FluxOR thallium flux fluorescence; stronger effect = higher value. B-score at 10 µM. actives 0.54% (n = 310,000);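 active = fluorescence ratio B-score at least 3 SD of library B-scores, with initial fluorescence B-score within 3 of them, cut at about 5.3 in these data; same plate scores as AID 2156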;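 also: B-score of peak minus minimum over baseline fluorescence ratio after K+ and Tl+ stimulus; positive B-score means potentiation of KCNQ2 with more thallium influx and brighter signal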
Target sequence (O88943 whole entry, looked up): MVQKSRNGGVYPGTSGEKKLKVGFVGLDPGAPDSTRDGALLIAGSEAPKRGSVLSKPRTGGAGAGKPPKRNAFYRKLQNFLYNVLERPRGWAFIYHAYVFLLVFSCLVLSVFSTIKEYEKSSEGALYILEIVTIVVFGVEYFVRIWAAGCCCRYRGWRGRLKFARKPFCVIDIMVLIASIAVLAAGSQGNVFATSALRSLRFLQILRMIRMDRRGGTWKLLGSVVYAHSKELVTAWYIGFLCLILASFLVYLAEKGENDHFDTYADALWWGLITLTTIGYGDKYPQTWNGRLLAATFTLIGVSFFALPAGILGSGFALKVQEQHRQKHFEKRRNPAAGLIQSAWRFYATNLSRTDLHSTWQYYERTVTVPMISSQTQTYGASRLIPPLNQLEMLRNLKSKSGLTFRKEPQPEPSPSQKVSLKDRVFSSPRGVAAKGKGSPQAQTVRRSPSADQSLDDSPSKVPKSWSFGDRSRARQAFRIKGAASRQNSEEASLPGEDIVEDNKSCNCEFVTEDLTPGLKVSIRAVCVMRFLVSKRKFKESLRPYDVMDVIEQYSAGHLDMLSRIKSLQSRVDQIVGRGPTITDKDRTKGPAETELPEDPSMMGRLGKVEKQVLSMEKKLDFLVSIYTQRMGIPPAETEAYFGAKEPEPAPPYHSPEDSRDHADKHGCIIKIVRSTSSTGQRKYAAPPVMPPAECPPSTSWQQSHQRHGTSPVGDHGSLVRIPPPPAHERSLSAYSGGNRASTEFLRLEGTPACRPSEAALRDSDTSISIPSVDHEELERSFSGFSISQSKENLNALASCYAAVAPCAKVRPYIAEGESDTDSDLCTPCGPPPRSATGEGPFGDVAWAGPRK
KCNQ2 block: inhibitors of rat KCNQ2 potassium channel | B-score at 10 µM | AID 2156 | O88943 | CHO-K1 KCNQ2, FluxOR thallium flux, 20 min; stronger effect = lower value | actives 1.1% (n = 310,000);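 active = fluorescence ratio B-score at most minus 3 library SDs, with starting brightness B-score within 2 library SDs, cut at about -5.5 in these data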
Numbers without * were called inactive. Most compounds without a hit are left out; they make up all but 1.6% or so of the library.

What do the screens show for `CC(Oc1cccc(Cl)c1)C(=O)Nc1cc(S(=O)(=O)N2CCCCC2)ccc1N1CCOCC1` (stereo not drawn)?
KCNQ2 pot: -7.62; KCNQ2 block: -7.62*

Results for COc1ccc(C(=O)NNC(=O)C(=O)Nc2ccc(C)c(Cl)c2)cc1 ?
KCNQ2 pot: 3.56; KCNQ2 block: inactive

What do the screens show for `CCC1CCCCN1C(=O)C1CC(c2cc(Cl)c(OC)cc2OC)=NO1` (stereo not drawn)?
KCNQ2 pot: -6.23; KCNQ2 block: -6.23*

How did O=C(Oc1ccccc1C(=S)N1CCOCC1)c1cccc([N+](=O)[O-])c1 do in these assays?
KCNQ2 pot: 0.06; KCNQ2 block: inactive

How did COc1cccc(CNc2ccc3[nH]c(=O)[nH]c3c2)c1OCc1ccccc1Cl do in these assays?
KCNQ2 pot: 2.1; KCNQ2 block: inactive

How did COC(=O)C(C)NC(=O)c1cn(-c2ccccc2OC)c(=O)c2ccccc12 (stereo not drawn) do in these assays?
KCNQ2 pot: 0.07; KCNQ2 block: inactive

Results for Cc1cccc(C(=O)Nc2nccs2)c1[N+](=O)[O-] ?
KCNQ2 block: inactive

Results for Cc1cnc(C(=O)OCC(=O)Nc2cc(-c3ccccc3)nn2-c2ccccc2)cn1 ?
KCNQ2 block: inactive

What do the screens show for `Cc1ccc(C(=O)Nc2ccccc2-c2ccccc2)cc1[N+](=O)[O-]`?
KCNQ2 block: inactive

How did COc1cccc(NC(=O)Cn2cc3c(n2)CCCCC3)c1 do in these assays?
KCNQ2 pot: -6.47; KCNQ2 block: -6.47*

Results for O=C(NCCC1CC1(Cl)Cl)Nc1ccccc1 (stereo not drawn) ?
KCNQ2 pot: 1.52; KCNQ2 block: inactive

Results for CCCCN(C)C(=O)c1nc2ccccn2c1CN1CCC[C@H]1CO ?
KCNQ2 pot: 0.97; KCNQ2 block: inactive

What do the screens show for `Cc1cc(N/N=C/c2ccccc2Cl)nc(NCc2ccccc2)n1`?
KCNQ2 pot: -6.37; KCNQ2 block: -6.37*

How did O=C(Nc1ccccc1-c1ccccc1)c1ccccc1Br do in these assays?
KCNQ2 pot: -6.3; KCNQ2 block: -6.3*

Results for C[C@H]1[C@H](C)CC[C@]2(C)CC[C@]3(C)C(=CC[C@@H]4[C@@]5(C)CC[C@@H](O)[C@](C)(C(=O)O)[C@@H]5CC[C@]43C)[C@H]12 ?
KCNQ2 pot: -9.21; KCNQ2 block: -9.21*

How did Cc1nc2ccc(NC(=O)CSc3nnc(C)s3)cc2[nH]1 do in these assays?
KCNQ2 pot: 1.7; KCNQ2 block: inactive

How did Cc1ccc(N(C(=O)CNC(=O)c2ccco2)C(C(=O)NCC2CCCO2)c2ccccc2)c(C)c1 (stereo not drawn) do in these assays?
KCNQ2 block: inactive

Results for O=C(COC(=O)c1cccc(-n2cnnn2)c1)c1ccc(Br)cc1 ?
KCNQ2 pot: 0.82; KCNQ2 block: inactive

What do the screens show for `COc1ccc(NC(=O)c2ccc(Br)o2)cc1`?
KCNQ2 pot: 0.29; KCNQ2 block: inactive

How did CC(NC(=O)c1ccc(Br)cc1)c1ccccc1 (stereo not drawn) do in these assays?
KCNQ2 pot: 2.61; KCNQ2 block: inactive

What do the screens show for `O=C1C(Cl)=C(NS(=O)(=O)c2ccc([N+](=O)[O-])cc2)C(=O)c2ccccc21`?
KCNQ2 pot: -5.96; KCNQ2 block: -5.96*

How did S=c1nc(-c2ccccc2)[nH]n1-c1ccccc1 do in these assays?
KCNQ2 pot: 18.3*; KCNQ2 block: inactive

How did O=C(/C=C/c1cccc([N+](=O)[O-])c1)Nc1cccc(NC(=O)c2cccs2)c1 do in these assays?
KCNQ2 pot: 2.04; KCNQ2 block: inactive

What do the screens show for `COc1ccccc1N1CCN(c2nc(C)cc(C)c2C#N)CC1`?
KCNQ2 pot: -5.9; KCNQ2 block: -5.9*

Results for O=C(CSc1nnc(COc2ccc(Cl)cc2)o1)N1c2ccccc2CCc2ccccc21 ?
KCNQ2 pot: -9.41; KCNQ2 block: -9.41*

Results for O=[N+]([O-])c1ccc(Oc2ccc(S(=O)(=O)Nc3ccccc3)cc2)cc1 ?
KCNQ2 pot: 3.16; KCNQ2 block: inactive

Results for CCN(CC)S(=O)(=O)c1ccc(C(=O)N(c2ccc(C)cc2)C2C=CS(=O)(=O)C2)cc1 (stereo not drawn) ?
KCNQ2 pot: 0.57; KCNQ2 block: inactive

How did CCOc1ccccc1NC(=S)N(Cc1cc2ccc(C)cc2[nH]c1=O)CC1CCCN1CC (stereo not drawn) do in these assays?
KCNQ2 pot: 0.03; KCNQ2 block: inactive

What do the screens show for `CC(=O)N1c2ccc(S(=O)(=O)NCC3CCC(C(=O)NCc4ccco4)CC3)cc2CC1C` (stereo not drawn)?
KCNQ2 block: inactive

Results for COC(=O)c1sc(NC(=O)c2ccc(Cn3cc(Cl)cn3)o2)c(C#N)c1C ?
KCNQ2 pot: 0.21; KCNQ2 block: inactive

What do the screens show for `CCOC(=O)c1sc(NC(=O)Cc2c(F)cccc2Cl)nc1C`?
KCNQ2 block: inactive

How did O=C(OC1CCCCC1=O)c1cc(Cl)ccc1[N+](=O)[O-] (stereo not drawn) do in these assays?
KCNQ2 pot: 1.22; KCNQ2 block: inactive

What do the screens show for `COc1ccccc1C(=O)NC(=O)COC(=O)CCOc1cc(C)ccc1C`?
KCNQ2 pot: 1.1; KCNQ2 block: inactive

What do the screens show for `COc1ccccc1C1=NOC(Cn2c(NCCCO)nc3c2c(=O)n(C)c(=O)n3C)C1` (stereo not drawn)?
KCNQ2 pot: 0.64; KCNQ2 block: inactive

Results for Cc1ccc(C(=O)OCC(=O)c2c[nH]c3ccccc23)cc1 ?
KCNQ2 pot: 0.98; KCNQ2 block: inactive

Results for COCCN(C(=O)CSc1n[nH]c(-c2ccccc2)n1)c1c(N)n(Cc2ccccc2)c(=O)[nH]c1=O ?
KCNQ2 pot: 5.17; KCNQ2 block: inactive

How did Cc1ccc(N(CC2CO2)S(=O)(=O)c2ccc([N+](=O)[O-])cc2)cc1 (stereo not drawn) do in these assays?
KCNQ2 pot: -6.83; KCNQ2 block: -6.83*

Results for CC(C)(C)c1ccc(S(=O)(=O)/N=C2\C=C(NS(=O)(=O)c3ccccc3)C(=O)c3ccccc32)cc1 ?
KCNQ2 pot: -6.06; KCNQ2 block: -6.06*

Results for CC12CCC(=O)N1C(C(=O)NCc1ccccc1Cl)CS2 (stereo not drawn) ?
KCNQ2 pot: -5.84; KCNQ2 block: -5.84*

How did O=C(NC(=S)N1CCN(Cc2ccc3c(c2)OCO3)CC1)c1ccc(Cl)cc1 do in these assays?
KCNQ2 pot: 8.94*; KCNQ2 block: inactive

Results for COc1ccc(/C=C(\NC(=O)c2ccc(C)cc2)C(=O)N2CCCCC2)cc1 ?
KCNQ2 block: inactive

What do the screens show for `COC(=O)C1=CN(Cc2ccc(OC)cc2)C=C(C(=O)OC)C1c1ccsc1`?
KCNQ2 block: inactive

How did CCCCN(C)CC(O)Cn1cc(/C=C/C(=O)c2cccs2)c2ccccc21 (stereo not drawn) do in these assays?
KCNQ2 block: inactive

What do the screens show for `C=CCn1c(C(C)NC(=O)C(C)(C)C)nc2ccccc21` (stereo not drawn)?
KCNQ2 pot: -6.6; KCNQ2 block: -6.6*

How did Fc1cc(Cl)ccc1NC1=NCCCCC1 do in these assays?
KCNQ2 pot: 1.01; KCNQ2 block: inactive

How did CC(C)CC(=O)Nc1ccc2c3c(cccc13)CC2 do in these assays?
KCNQ2 pot: 25.5*; KCNQ2 block: inactive

What do the screens show for `Cc1ccc(NC(=O)c2ccc3c(c2)N(CC(=O)N2CCCCC2)C(=O)C(C)(C)O3)cc1`?
KCNQ2 pot: -7.89; KCNQ2 block: -7.89*

How did Cc1cccc(N2CCN(C(=O)c3cn(C)c(=O)c4c3c3ccccc3n4C)CC2)c1C do in these assays?
KCNQ2 block: inactive

How did Cc1ccc(C(CNC(=O)c2ccco2)N2CCN(C)CC2)cc1 (stereo not drawn) do in these assays?
KCNQ2 block: inactive

Results for Cc1ccc(-n2nc3c(=O)n(C(C)C(=O)NCc4ccccc4Cl)nc(C)c3c2C)cc1 (stereo not drawn) ?
KCNQ2 pot: -8.07; KCNQ2 block: -8.07*
